Inhibition data for 25 compounds are collected here from PubChem BioAssay AID488862 (Broad Institute, 2010).

“And” between values parts separate entries of the source, which are not always exact repeats. Identical values can stand only once. The whole screen tested about 340,000 compounds, of which about 1,200 (0.35%) were called active. The sample holds actives, similar compounds and a random draw of the others, so the mix is not that of the screen. Unmarked numbers belong to inactive results. Rule as the data show it: active = inhibition above about 52%; inactive = the rest.

The assay can be described thus: inhibition of PrP 5' UTR reporter expression (AID 488862). Also: 0 = median of the neutral control wells. The settings on record: cell-based PrP 5' UTR mRNA reporter, plate reader; hits give high values; concentration not given here.
For orientation: inhibition means the relative decrease from the control value, in per cent. In the case of `COc1ccc(OC)c(NC(=O)c2sc3nc(C)cc(C)c3c2N)c1`, the inhibition was -9.33%.

For the compound `Cc1cccc([C@@H]2[C@@H]3C(=O)N(Cc4ccccc4)C(=O)[C@@H]3[C@]3(C)C(=O)N(c4ccc(Br)cc4)C(=O)N23)c1`, the inhibition is -3.38%.

`Cc1ccsc1C(=O)OCC(=O)Nc1cccc(F)c1`: the inhibition was -13.8%.

Take `CS(=O)(=O)N(CC(=O)N1CCOCC1)c1ccc2c3c(cccc13)CC2`: the inhibition is -19.4%.

With `CCc1nn(CCCN2CCN(c3cccc(Cl)c3)CC2)c(=O)n1CCOc1ccccc1`, the inhibition is -17.3% and 2.12%.

As to `COc1ccccc1CNC(=O)CSc1nc(=O)n(Cc2ccncc2)c2c1CCC2`, the inhibition is 10.7%.

Turning to `COc1ccccc1C1C2=C(COC2=O)Nc2cc3c(cc21)OCO3` (stereo not given), the inhibition was 65.7% (active).

As for `O=C1/C(=C\c2ccc([N+](=O)[O-])cc2)CS(=O)(=O)C/C1=C/c1ccc([N+](=O)[O-])cc1`, the inhibition is 71.1% (active).

As for `Oc1ccc(N2CCN(C(=S)NCc3ccccc3)CC2)cc1`, the inhibition was 87.9% (active).

Regarding `CC(C)(C)c1ccc(OC(=O)N2CCCCC2)cc1`, the inhibition is -72.8%.

With `Cc1ccc(/C=C2/SC(=S)N(CCC(=O)NCCCN3CCOCC3)C2=O)cc1`, the inhibition was -12.2%.

As to `CCC(=O)c1cn(CCOc2ccccc2OC)c2ccccc12`, the inhibition was -20.1%.

`COc1ccc(/C=C/c2noc(-c3ccccc3OC(C)=O)n2)cc1`: the inhibition was -28.8%.

With `O=C(Nc1ccc2c(c1)OCCO2)C1CCCC1`, the inhibition was 56.5% (active).

`CC(C)C(C)NC(=O)COc1nc2ccccc2nc1N(C)C1CCCCC1` (stereo not given): the inhibition was -28.4%.

For the compound `Cn1c(-c2ccccc2)c[n+]2c1CCCCC2`, the inhibition was -9.16%.

As to `CCOC(=O)c1ccc(NC(=O)C2CC(=O)Nc3nc4ccccc4n32)cc1` (stereo not given), the inhibition was -13.3%.

With `Cc1nc(C(=O)NCc2ccccc2)sc1C1(C)CC(c2cccnc2)=NO1` (stereo not given), the inhibition is -16.5%.

Take `Cc1cc(C(=O)CCC(=O)NNC(=O)c2ccccc2O)c(C)s1`: the inhibition is 4.28%.

`CCn1c(SCC(=O)NC2CC2)nnc1-c1ccccc1OC`: the inhibition was 3.39%.

In the case of `COc1ccccc1Nc1nnc(SC(C)C(=O)NC2CC2)s1` (stereo not given), the inhibition is 2.27%.

Consider `O=[N+]([O-])c1ccc(C=NN=Cc2ccc([N+](=O)[O-])cc2)cc1`, for which the inhibition was -32.5%.

Consider `Nc1ccc([N+](=O)[O-])cc1`, for which the inhibition is 3.7%.

`CCCNC(=O)C1CC(=O)N(c2ccc(OCC(=O)Nc3cccc(C)c3C)cc2)C1` (stereo not given): the inhibition is -2.71%.

Regarding `CN(C)c1ccc(CNC(=O)CN2C(=O)COc3ccc(S(=O)(=O)N4CCCC4)cc32)cc1`, the inhibition is -1.62%.
